Bioassay records from PubChem.
Most compounds without a hit are left out; they make up all but 14% or so of the library.
USP28 inh = inhibitors of human USP28 deubiquitinase | AID 1645857 | purified USP28, Ub-rhodamine cleavage fluorescence, 30 min | inhibition, % at 25 µM | 3% of 47,000 active
USP8 inh = inhibitors of human USP8 deubiquitinase | P40818 | purified USP8, Ub-rhodamine cleavage fluorescence, 30 min | inhibition, % at 20 µM | 4.2% of 47,000 active | AID 1645853
USP17 inh = blocks human USP17 ubiquitin-rhodamine cleavage; purified USP17, Ub-rhodamine cleavage fluorescence, 3 h; A8MUK1; inhibition, % at 50 µM; 6.5% of 47,000 active; AID 1645855
USP30 block = blocks human USP30 ubiquitin-rhodamine cleavage. purified USP30, Ub-rhodamine cleavage fluorescence. inhibition, % at 25 µM. 5.3% of 47,000 active. AID 1645860
The depositor's hits bear a star; x = not tested or not shown. Rule as the data show it: active = inhibition above about 30%; inactive = the rest.

SMILES	USP28 inh	USP8 inh	USP17 inh	USP30 block
CCOC(=O)CNC(=O)c1cc2c(=O)n3ccccc3nc2s1	-5	-5	-9	-35
COc1ccc(Cn2c(-c3ccc(F)cc3)nc3c(c(=O)c4ccccc4n3C)c2=O)cc1	-18	-5	0	-22
CC(C)c1ccc(N2CCN(Cc3ccc(F)cc3F)C2=O)cc1	21	1	-13	8
O=C(c1cc(-c2ccc(Cl)cc2)on1)N(Cc1ccco1)C1CCS(=O)(=O)C1 (stereo not given)	-16	-24	-8	-82
Cc1ccc(-c2c(NC(=O)c3ccco3)n(C)c3ccccc3c2=O)cc1	11	17	7	22
CCN(CC)C(C(=O)N1CCC(c2nc3ccccc3cc2C(N)=O)CC1)c1ccccc1 (stereo not given)	-5	-8	-4	0
O=C(COC(=O)Cn1cnc2ccccc21)Nc1ccc2c(c1)OCCO2	56*	1	-3	2
Cc1ccccc1Cn1cc(SCC(=O)Nc2ccc3c(c2)OCCO3)c2ccccc21	50*	12	11	35*
N[C@@H](Cc1ccccc1)C(=O)N1CCC2(CC1)CN(C(=O)c1ccc(Cl)cc1)CCO2	45*	-271	46*	68*
Cc1cc(C)c2cc(C(=O)NC3CCN(Cc4ccccc4)CC3)[nH]c2c1	14	24	23	67*
Cc1ccc(NC(=O)/C=C/c2cccc(C(F)(F)F)c2)c(O)c1	27	1	58*	45*
COc1ccc(/C(C#N)=C/c2c(C(F)(F)F)nn(C)c2Cl)cc1OC	-2	0	5	-2
Cn1c(CSc2ncn[nH]2)nc2ccccc21	-3	-25	-6	5
COc1ccc(CCNC(=O)[C@H](CCSC)NC(=O)N2CCn3c2nc2ccccc23)cc1OC	21	16	35*	75*
CCCCCCCCCC(CCCCCCCCCC(=O)O)O[C@H]1O[C@@H](COC(C)=O)[C@H](O)[C@@H](OC(=O)CC(=O)O)[C@H]1O (stereo not given in full)	35*	7	33*	47*
CC1CC(=O)c2c(O)cccc2O1 (stereo not given)	4	13	0	12
CCc1nnc(-c2cc(S(=O)(=O)N3CCN(c4ccccn4)CC3)c[nH]2)o1	16	40*	7	17
CC(NC(=O)c1ccc2cn[nH]c2c1)c1ccccc1 (stereo not given)	-1	-8	-10	4
O=C(CCc1cccnc1)N1CCCC2(CCCN2Cc2cccc(F)c2)C1 (stereo not given)	9	-81	11	44*
NCCC(=O)N1CCN2C(=O)N(c3cccnc3)C(=O)C2(Cc2ccccc2)CC1 (stereo not given)	2	-58	-4	23
Cc1cc(C)c(COc2ccc3c(c2C)OC(C)(C)CC3=O)c(C)c1	12	20	21	30*
Cc1cc(C)nc(SCCn2c(N3CCC(Cc4ccccc4)CC3)nc3c2c(=O)n(C)c(=O)n3C)n1	20	6	41*	56*
COc1ccc(C(=O)/C=C\c2cn(-c3ccccc3)nc2-c2cccs2)cc1	-12	2	-3	-14
CC1=C(C(=O)Nc2cccnc2)C(c2cccc(OCc3ccccc3)c2)n2nnnc2N1 (stereo not given)	-3	37*	10	21
COc1ccc(C(=O)NC2=C(C(=O)c3ccccc3)N(Cc3ccccc3)S(=O)(=O)c3ccccc32)cc1OC	-15	-270	-27	-24
SMILES	USP28 inh	USP8 inh	USP17 inh	USP30 block
CN(C)c1cccc(C(=O)Nc2cnn(-c3ncc(N4CCCC4)cn3)c2)c1	-24	11	-33	-111
CCc1nc(-c2c(C)cc(C)nc2NC(=O)C2CCCC2)no1	5	13	4	-63
Cc1nc(Nc2ccccn2)cc(C2CCCN2S(C)(=O)=O)n1 (stereo not given)	8	19	9	26
Cn1cccc1Cc1nnc(SCC(=O)NCc2ccccc2Cl)n1CCc1ccccc1	0	2	25	-5
Cc1ccc2nc(CNC(=O)c3ccccc3-c3nc(-c4ccc(F)cc4)no3)[nH]c2c1	17	19	78*	-20
NS(=O)(=O)c1ccc(CCNC(=O)c2c(Cl)nc3sccn23)cc1	22	1	22	23
Cc1cc(C)c2cc3c(nc2c1)OC(=O)N(Cc1ccco1)C3	40*	19	56*	30
CC(=O)N1CCC(Cc2cncc(-c3cc(C)[nH]n3)n2)CC1	-13	-25	-14	-34
CCOC(=O)c1noc2ncn(CC(=O)Nc3ccc(Cl)cn3)c(=O)c12	0	0	3	23
COc1ccc(NC(=O)Nc2ccc(CCc3nc4ccccc4[nH]3)cc2)c(OC)c1	28	24	59*	76*
Cc1ccc(C)c(NC(=O)CCCN2C(=O)c3cccnc3Sc3ccccc32)c1	-11	-1	-8	-16
